Consider 25 compounds from the supplement of paper PMC11172423.

The subject of assay [1] is Falciformispora senegalensis CBS197.79. Put plainly: growth relative to untreated control; higher = less inhibition, active = 20 or less. An outline of the steps: (§1)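 Viability readout used either MTS (2 h, 490 nm) or resazurin (600 nm). Before this, hyphal fragments of M. mycetomatis MM55 or F. senegalensis CBS197.79 in colourless RPMI 1640 with L-glutamine and MOPS (68–72% transmission at 660 nm) had been exposed in 96-well plates to compound at 100 or 25 µM for 7 days at 37 °C. Growth denotes metabolic activity relative to the untreated growth control, with a medium-plus-dye blank subtracted from both.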

For assay [2], the system named is Madurella mycetomatis MM55. The assay is described as above. The method in brief:
as §1

Values without a mark were called inactive.

Take `CN1CCC(Oc2nc(Nc3ccccc3)nc3[nH]cc(-c4cnn(C)c4)c23)CC1`: the growth was 89% in assay [1] (25 µM) and 79% in assay [1] (100 µM).

For `CN(c1ncc2nc(Nc3cc(Cl)cc(C(F)(F)F)c3)n(C3CCNCC3)c2n1)C1CC1`, the growth in assay [1] (25 µM) is 90.9%; in assay [1] (100 µM), 12.3% (active).

For the compound `CNC(=O)c1cc(-c2n[nH]c3ccc(-c4nc(C5CCCN5)n[nH]4)cc23)ccc1F` (stereo not given), the growth in assay [1] (25 µM) is 105%; in assay [1] (100 µM), 106%.

As to `CO/C=C(/C(=O)OC)c1ccccc1COc1c(C)c(-c2ccc(C)cc2C)nn1C`, the growth is 46.5% in assay [1] (25 µM), 15% (active) in assay [1] (100 µM), 6.33% (active) in assay [2] (25 µM) and 10.3% (active) in assay [2] (100 µM).

Regarding `CC(C)CC(NCCc1ccccc1O)c1ccccn1` (stereo not given), the growth is 99.8% in assay [1] (25 µM) and 78.8% in assay [1] (100 µM).

As for `Cc1c(-c2ccc(-c3ccccc3F)cc2)nc2ccc(F)cc2c1C(=O)O`, the growth was 103% in assay [1] (25 µM) and 98.6% in assay [1] (100 µM).

Take `C[C@H](NC(=O)c1cc2cccc(F)c2[nH]1)c1ccccc1`: the growth in assay [1] (25 µM) was 100%; in assay [1] (100 µM) it was 90.3%.

For the compound `COC(=O)C1=C(C)NC(C)=C(C(=O)OCCN2CCN(C(c3ccccc3)c3ccccc3)CC2)C1c1cccc([N+](=O)[O-])c1` (stereo not given), the growth in assay [1] (25 µM) is 94%; in assay [1] (100 µM), 99.1%; in assay [2] (25 µM) it was 81.7%; in assay [2] (100 µM) it was 86.7%.

For the compound `CC(N)CCn1c(Nc2cc(Cl)cc(C(F)(F)F)c2)nc2cnc(NC3CCCC3)nc21` (stereo not given), the results for the growth in assay [1] (25 µM) and in assay [1] (100 µM) were 10.9% (active) and 17.2% (active), respectively.

Turning to `CN(C)c1cc(NC(=O)CNC(C)(C)C)c(O)c2c1C[C@H]1C[C@H]3[C@H](N(C)C)C(O)=C(C(N)=O)C(=O)[C@@]3(O)C(O)=C1C2=O`, the growth is 104% in assay [1] (25 µM) and 107% in assay [1] (100 µM).

With `O=C(c1ccc(Nc2nccc(-c3ccc(Cl)cc3)n2)cc1)N1CC[C@@H](CO)C1`, the growth was 91.1% in assay [1] (25 µM) and 89.6% in assay [1] (100 µM).

Turning to `C=CC[C@@H]1/C=C(\C)C[C@H](C)C[C@H](OC)[C@H]2O[C@@](O)(C(=O)C(=O)N3CCCC[C@H]3C(=O)O[C@H](/C(C)=C/[C@@H]3CC[C@@H](O)[C@@H](OC)C3)[C@H](C)[C@@H](O)CC1=O)[C@H](C)C[C@@H]2OC`, the growth was 103% in assay [1] (25 µM) and 105% in assay [1] (100 µM).

As to `CCc1nn2c(Nc3ccncc3)cc(C)nc2c1-c1ccccc1`, the figures for the growth in assay [1] (25 µM) and in assay [1] (100 µM) were 88.3% and 92.6%, respectively.

With `CN(C)C(=O)COC(=O)Cc1ccc(OC(=O)c2ccc(NC(=N)N)cc2)cc1`, the growth in assay [1] (25 µM) was 112%; in assay [1] (100 µM), 108%.

Regarding `CC(C)(C)Nc1ncc2nc(Nc3cccc(C(F)(F)F)c3)n(CC3CCNCC3)c2n1`, the growth was 92.9% in assay [1] (25 µM) and 97.2% in assay [1] (100 µM).

Regarding `COc1cc(OC)c2c(O)nc(-c3cc(C)c(OCCO)c(C)c3)nc2c1`, the growth in assay [1] (25 µM) is 103%; in assay [1] (100 µM), 97.6%.

In the case of `N#Cc1ccc(C/C(=N/NC(=O)Nc2ccc(OC(F)(F)F)cc2)c2cccc(C(F)(F)F)c2)cc1`, the growth in assay [1] (25 µM) was 97%; in assay [1] (100 µM), 96.1%.

As for `CCOc1ccc(-c2ccnc(Nc3cncc(OC)c3)n2)cc1C#N`, the growth in assay [1] (25 µM) is 100%; in assay [1] (100 µM), 86.8%; in assay [2] (25 µM), 88.5%; in assay [2] (100 µM), 68.7%.

Take `COc1cc2nccc(Oc3ccc(NC(=O)C4(C(=O)Nc5ccc(F)cc5)CC4)cc3)c2cc1OC`: the growth in assay [1] (25 µM) is 83.6%; in assay [1] (100 µM), 98.4%; in assay [2] (25 µM), 99.9%; in assay [2] (100 µM), 79.9%.

Consider `COc1ccc(-c2nn3c(-c4ccco4)nnc3s2)cc1OC`, for which the growth is 104% in assay [1] (25 µM), 96% in assay [1] (100 µM), 97% in assay [2] (25 µM) and 55.2% in assay [2] (100 µM).

As for `O=C(Nc1ncc([N+](=O)[O-])s1)c1ccccc1O`, the growth is 95.8% in assay [1] (25 µM), 100% in assay [1] (100 µM), 72.6% in assay [2] (25 µM) and 91.8% in assay [2] (100 µM).

In the case of `Clc1cccc2cnsc12`, the growth in assay [1] (25 µM) was 96.1%; in assay [1] (100 µM) it was 86.1%; in assay [2] (25 µM) it was 125%; in assay [2] (100 µM) it was 68.5%.

As for `CC[C@@H]([C@H](C)O)n1ncn(-c2ccc(N3CCN(c4ccc(OC[C@@H]5CO[C@@](Cn6cncn6)(c6ccc(F)cc6F)C5)cc4)CC3)cc2)c1=O`, the growth in assay [1] (25 µM) was 25.2%; in assay [1] (100 µM), 24.1%; in assay [2] (25 µM), 6.56% (active); in assay [2] (100 µM), 9.91% (active).

Turning to `CN(C)C[C]1[CH][CH][CH][C]1CNc1ccnc2cc(Cl)ccc12.[CH]1[CH][CH][CH][CH]1.[Fe]`, the growth was 59.2% in assay [1] (25 µM), 58% in assay [1] (100 µM), 33.7% in assay [2] (25 µM) and 39.8% in assay [2] (100 µM).

For the compound `Oc1ccccc1CCNC1CCc2ccc(F)cc21` (stereo not given), the growth in assay [1] (25 µM) is 107%; in assay [1] (100 µM), 115%; in assay [2] (25 µM), 32.8%; in assay [2] (100 µM), 34%.
